Results filed as inconclusive are left out. Active and inactive are the calls of the source. How the source made its calls: active means hit-call score of the fitted dose curve at least 0.9, where 1 is the maximum; inconclusive means response in the unintended direction; inactive means score below 0.9.

The target of this experiment is human Caspase 4 (CASP4), CASP4 (gene 837) (UniProt P49662). Nature of the experiment: NVS_ENZ_hCASP4: NovaScreen (NVS) Enzymatic Assay for human Caspase 4 (CASP4) (AID 2283143). On the procedure: NVS_ENZ_hCASP4 is a biochemical, single-readout assay that uses extracted gene-proteins from E. coli in a cell-free assay. Measurements were taken 2 hours after chemical dosing in a 96-well plate.NVS_ENZ_hCASP4 is one of one assay component(s) measured or calculated from the NVS_ENZ_hCASP4 assay. It is designed to make measurements of enzyme activity, a form of enzyme reporter, as detected with fluorescence intensity signals by Fluorescence technology.Data from the assay component NVS_ENZ_hCASP4 was analyzed into 1 assay endpoint. This assay endpoint, NVS_ENZ_hCASP4, was analyzed in the positive analysis fitting direction relative to DMSO as the negative control and baseline of activity. Using a type of enzyme reporter, loss-of-signal activity can be used to understand changes in the enzymatic activity as they relate to the gene CASP4. Furthermore, this assay endpoint can be referred to as a primary readout, because this assay has produced multiple assay endpoints where this one serves a enzymatic activity function. To generalize the intended target to other relatable targets, this assay endpoint is annotated to the protease intended target family, where the subfamily is cysteine protease.
human Caspase 4 (CASP4), CASP4 (gene 837), sequence (P49662 whole entry, looked up): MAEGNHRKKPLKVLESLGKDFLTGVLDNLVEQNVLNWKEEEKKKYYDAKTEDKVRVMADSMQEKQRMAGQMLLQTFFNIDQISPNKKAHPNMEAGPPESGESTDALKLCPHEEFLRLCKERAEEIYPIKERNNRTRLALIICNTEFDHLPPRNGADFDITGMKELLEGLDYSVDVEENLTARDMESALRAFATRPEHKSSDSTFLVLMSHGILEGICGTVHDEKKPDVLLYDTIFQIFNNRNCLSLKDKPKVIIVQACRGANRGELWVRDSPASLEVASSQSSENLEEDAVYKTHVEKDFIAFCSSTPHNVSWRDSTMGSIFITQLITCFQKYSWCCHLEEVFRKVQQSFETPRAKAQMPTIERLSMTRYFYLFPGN
Binding assays used specific radioligands (tritiated, iodinated) with non-radioactive competitive displacement ligands in agonist or antagonist protocols (as indicated) and various reference compounds and inhibitors to titrate specific binding to receptors and transporters. Most enzyme assays (CYPs, kinases, phosphatases, proteases, HDACs) used recombinant protein and specific substrates (fluorescence mostly, some colorimetric and radioactive) and inhibitors, followed by a biochemical separation of substrate and product. All assays for the biochemical HTS were initially run in duplicate at a single concentration (10 uM for CYP450 assays and 25 uM for all others). Assay-chemical combinations meeting a pre-defined threshold (e.g., 30% inhibition and other criteria defined below) were then run in singleton concentration-response format with maximum concentration of 20 uM for CYPs and 50 uM for all others. Each assay was run with positive and negative controls, and concurrent controls on every plate. The follow-up (secondary) screen tested active chemical-pairs in concentration series, as well as a few additional assays not tested in the primary screen, some selected negative inactives, and several cases re-run in the concentration series for confirmatory purposes.
For orientation: AC50 means the midpoint of the concentration-response curve, whichever way the signal moves. For `COc1cc(S(=O)(=O)O)c(C)cc1N=Nc1c(O)ccc2cc(S(=O)(=O)O)ccc12`, the AC50 is 25 µM (active). Turning to `CCc1c(C(=O)NN2CCCCC2)nn(-c2ccc(Cl)cc2Cl)c1-c1ccc(Br)cc1`, the compound was called inactive. On the same count and under the same terms, the result for `O=c1c(O)c(-c2ccc(O)c(O)c2)oc2cc(O)cc(O)c12` reads “inactive”. As for `Nc1ccc2c(c1)C(=O)c1ccccc1C2=O`, the AC50 is 18.9 µM (active). Take `CCCCc1ccc2c(n1)[C@@H](c1ccc(OC)cc1C[C@H](C)C(=O)O)[C@H](C(=O)O)[C@H]2c1ccc2c(c1)OCO2`: the result was inactive. Regarding `CCOc1ccc2c(c1)C(C)=CC(C)(C)N2`, the AC50 was 15.1 µM (active).

As for `CC1=C(/C=C/C(C)=C/C=C/C(C)=C/CO)C(C)(C)CCC1`, the result was inactive. `Cc1cccc([N+](=O)[O-])c1C`: the call was inactive. As to `Cc1ccc(C(C)C)c(O)c1`, the call was inactive. On the same count and under the same terms, the result for `COc1ccc(S(=O)(=O)N2C(=O)[C@@](c3ccccc3OC)(N3C[C@H](O)C[C@H]3C(=O)N(C)C)c3cc(Cl)ccc32)c(OC)c1` reads “inactive”. As to `COc1cc(-c2nc(NC(=O)c3cc4cc(C)cc(C)c4n3CC(=O)O)sc2CCC2CCCCC2)c(OC)cc1Cl`, the AC50 was 14.3 µM (active).

For `Cc1nc(-c2ccc3c(c2)CCN(CCC2CCC(NC(=O)/C=C/c4ccc(F)cc4)CC2)CC3)no1` (configuration not stated), the compound was classed as inactive.

For the origin of these results see PubChem BioAssay (EPA / NIEHS).
